Compounds with a hit are over-represented: about 2.1% of the library has one in this group of screens.
ADAM10 inh – ADAM10 inhibition, QFRET primary screen; O14672; recombinant ADAM10, EDANS/DABCYL FRET peptide cleavage, 3 h; inhibition, % at 7 µM; 370,000 compounds, 0.62% hits;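 active = inhibition above a per-campaign cutoff equal to the mean of compounds falling between control-based bounds plus 3 SD, cut at about 20% in these data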;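 also: 0% = DMSO wells while the 100% control is not disclosed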
PLCb3 inh – inhibitors of human phospholipase C beta3 | Q01970 | Purified PLC-beta3, fluorogenic substrate, fluorescence | inhibition, % at 12.2 µM | 370,000 compounds, 0.18% hits | AID 720704; in the data active = inhibition above about 11%;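 also: 0% = median of compound wells on plate and 100% = full blocker control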
Target sequence (Q01970 whole entry, looked up): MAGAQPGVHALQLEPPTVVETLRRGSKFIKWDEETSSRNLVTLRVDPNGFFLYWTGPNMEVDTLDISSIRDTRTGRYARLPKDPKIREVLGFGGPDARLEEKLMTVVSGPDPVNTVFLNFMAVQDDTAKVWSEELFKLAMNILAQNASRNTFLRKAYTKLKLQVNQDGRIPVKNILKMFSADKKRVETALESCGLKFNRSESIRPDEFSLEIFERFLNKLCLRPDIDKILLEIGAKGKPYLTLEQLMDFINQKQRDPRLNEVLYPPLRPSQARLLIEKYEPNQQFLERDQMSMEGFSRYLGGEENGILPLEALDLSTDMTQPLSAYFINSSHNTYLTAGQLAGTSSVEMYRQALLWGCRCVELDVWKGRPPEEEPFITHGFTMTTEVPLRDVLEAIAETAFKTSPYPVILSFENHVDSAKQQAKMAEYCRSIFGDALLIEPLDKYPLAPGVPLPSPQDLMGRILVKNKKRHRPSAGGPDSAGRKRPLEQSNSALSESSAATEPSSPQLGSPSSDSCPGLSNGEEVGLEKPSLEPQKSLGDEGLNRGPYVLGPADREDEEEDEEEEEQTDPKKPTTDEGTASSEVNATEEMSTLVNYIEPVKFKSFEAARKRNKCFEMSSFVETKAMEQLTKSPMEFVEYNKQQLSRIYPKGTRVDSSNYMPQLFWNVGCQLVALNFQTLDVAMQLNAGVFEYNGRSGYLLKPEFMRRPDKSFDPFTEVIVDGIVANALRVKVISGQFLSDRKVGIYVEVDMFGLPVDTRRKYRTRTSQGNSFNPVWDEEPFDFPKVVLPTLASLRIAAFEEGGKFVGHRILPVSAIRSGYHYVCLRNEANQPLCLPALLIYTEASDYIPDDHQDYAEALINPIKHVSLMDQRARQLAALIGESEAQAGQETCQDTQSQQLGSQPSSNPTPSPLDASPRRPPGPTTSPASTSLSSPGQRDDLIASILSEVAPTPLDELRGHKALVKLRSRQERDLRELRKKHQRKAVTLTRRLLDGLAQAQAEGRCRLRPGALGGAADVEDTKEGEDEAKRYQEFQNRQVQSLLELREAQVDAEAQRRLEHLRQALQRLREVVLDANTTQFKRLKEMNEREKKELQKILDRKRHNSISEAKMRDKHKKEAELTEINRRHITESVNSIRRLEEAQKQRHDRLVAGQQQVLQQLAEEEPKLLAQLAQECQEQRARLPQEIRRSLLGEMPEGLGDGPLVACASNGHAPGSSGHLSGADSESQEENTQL
ADAM17 inh – inhibits human ADAM17. inhibition, % at 6.95 µM. P78536. 370,000 compounds, 0.83% hits. recombinant ADAM17, EDANS/DABCYL FRET peptide cleavage;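 active = inhibition above the mean of compounds lying between control limits plus 3 SD, set per campaign, cut at about 8.5% in these data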;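 also: 0% = DMSO-only wells as the low control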
PLC-gamma1 inh – inhibitors of human phospholipase C gamma1; P19174; purified PLC-gamma1, fluorogenic substrate, fluorescence; inhibition, % at 12.2 µM; 370,000 compounds, 0.84% hits; AID 720700
Rce1 inh – blocks yeast Ras-converting enzyme | Q03530 | yeast membranes, quenched prenylated peptide cleavage fluorescence | calls only | 290,000 compounds, 0.27% hits | AID 2563;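 active = fall in fluorescence gain of 50% or more versus controls, with final raw signal at or below 3038400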;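 also: plate controls were neutral control wells for no effect and wells lacking membranes for full effect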
PLCg1 ctr – counter-screen for PLC-beta3 inhibitors: inhibitors of human PLC-gamma1 | purified PLC-gamma1, fluorogenic substrate, fluorescence | 3,300 compounds, 3.1% hits | shares compounds with PLC-gamma1 inh | inhibition, % at 12.3 µM
PLCbeta3 conf – confirmation of human PLC-beta3 inhibitors. shares compounds with PLC-gamma1 inh. purified PLC-beta3, fluorogenic substrate fluorescence. inhibition, % at 12.3 µM. 3,300 compounds, 1% hits; in the data active = inhibition above about 11%
An asterisk follows results filed as active; i = inactive; . = no result shown. Rule as the data show it, unless noted: active = inhibition above about 9.5%; inactive = the rest.

SMILES | ADAM10 inh | PLCb3 inh | ADAM17 inh | PLC-gamma1 inh | Rce1 inh | PLCg1 ctr | PLCbeta3 conf
CN(CC(=O)Nc1ccccc1Br)C(=O)Cn1[nH]c(=O)c2ccccc2c1=O | -8.9 | -5.7 | -6.1 | 0.2 | . | . | .
O=C(Nc1ccccc1)c1cc([N+](=O)[O-])ccc1NC1CCCCC1 | 0.5 | 9.1 | 3.9 | 9.8* | i | -0.6 | -3.4
CC(C)C[C@H](NC(=O)c1ccc(OC2CCN(C(=O)C3CC3)CC2)cc1)C(N)=O | -0.8 | -3.9 | -9.4 | 9.7* | i | -2.1 | -4.7
NC(=O)c1ccc(NC(=O)CN2C(=O)NC(c3ccccc3)(c3ccccc3)C2=O)cc1 | 15.2 | -5.0 | 2.9 | 10.5* | i | -3.0 | -1.6
O=C(NCC1CCCO1)c1cc2ccccc2o1 (stereo unspecified) | -3.2 | -6.3 | -6.1 | 0.2 | i | . | .
CCc1ccc(C2(C)SC(NC(C)=O)=NN2C(C)=O)cc1 (stereo unspecified) | 6.5 | 6.6 | 5.1 | 13.0* | i | -0.8 | 0.6
Cc1ccc(C(=O)CSc2nnnn2-c2ccccc2)o1 | 9.2 | -0.8 | 8.2 | 10.9* | i | -4.6 | 0.5
O=C(CCc1nc2ccccc2s1)OCc1ccccc1 | 5.3 | 10.8* | 6.8 | 3.1 | i | -6.5 | -3.4
COc1ccc(N2CCN(C(=O)CCCn3c(=O)[nH]c4cc(Cl)ccc4c3=O)CC2)cc1 | 5.2 | 7.2 | 6.2 | 10.7* | i | -11.7 | -7.7
O=C(COc1ccc(F)cc1)c1ccc2c(c1)CCCC2 | 8.3 | 7.1 | 5.9 | 9.5* | i | -3.6 | -1.6
CCc1nc2ccc(C(=O)N3CCN(C)CC3)cn2c1N(CCC(C)C)CCN(C)C | -7.7 | -2.8 | -4.8 | -0.8 | . | . | .
Cc1ccc(C)c(CC(=O)N2CCCC(c3cc(C(=O)NCc4ccccc4)no3)C2)c1 (stereo unspecified) | 3.2 | -1.8 | 0.1 | 0.4 | . | . | .
COc1ccc(N/N=C(\C#N)C(=N)N2CCCCC2)cc1 | -8.0 | -1.1 | -0.5 | 0.0 | i | . | .
Cc1c(NC(=O)C2CCCN2S(=O)(=O)c2ccccc2)c(=O)n(-c2ccccc2)n1C (stereo unspecified) | 8.2 | 13.5* | 7.3 | 4.7 | i | 3.9 | -5.2
Cc1cccc(NC(=O)C(=O)NCC2CCCN2S(=O)(=O)c2cccs2)c1 (stereo unspecified) | 2.6 | -6.3 | 7.3 | 9.5* | . | -4.0 | -4.7
CCOc1ccc(CN2CCN(c3ncnc4scc(-c5ccccc5)c34)CC2)cc1 | 9.9 | -0.9 | 5.2 | 10.0* | i | -4.1 | -4.7
CCc1ccc(S(=O)(=O)/N=C2\C=C(NS(=O)(=O)c3ccccc3)C(=O)c3ccccc32)cc1 | -0.1 | -10.1 | -3.6 | 0.3 | i | . | .
O=C(O)COC(=O)Cc1ccccc1Nc1c(Cl)cccc1Cl | 2.0 | -1.8 | -4.5 | -3.2 | i | . | .
O=Cc1c(Nc2cccc(C(F)(F)F)c2)nc2ccccn2c1=O | -3.0 | -7.7 | -5.1 | -6.0 | i | . | .
c1ccc(C[n+]2c(-c3ccccc3)csc2Nc2ccccc2)cc1 | -5.8 | -1.1 | -2.7 | -1.9 | i | . | .
O=S(=O)(Nc1ccc(-c2nc3ccccc3o2)cc1)c1ccccc1 | -82.8 | -32.6 | -18.4 | -25.4 | i | . | .
CCC(=O)N1CCc2cc(S(=O)(=O)CCC(=O)Nc3cccc(C)n3)ccc21 | -25.4 | -0.1 | -4.2 | -1.0 | i | . | .
COc1ccc(-n2c(SCC(=O)Nc3ccccc3-c3ccccc3)nnc2-c2ccccn2)cc1 | 7.4 | 6.5 | 5.3 | 10.2* | . | 0.8 | -4.2
CCCN1CCN(CCCNC(=O)c2ccccc2NC(=O)C2=C(C)OCCS2)CC1 | 1.1 | 1.1 | -0.2 | 2.9 | i | . | .
NC(=O)NC(=O)CN1C(=O)NC(c2ccccc2)(c2ccccc2)C1=O | -1.4 | 2.8 | 2.9 | 10.8* | i | -3.4 | -3.9
SMILES | ADAM10 inh | PLCb3 inh | ADAM17 inh | PLC-gamma1 inh | Rce1 inh | PLCg1 ctr | PLCbeta3 conf
COC(=O)c1cc(-c2cccc3c2sc2ccccc23)c(=O)n2c1CCC2 | -20.2 | -5.2 | -9.3 | 41.3* | . | -34.9 | -28.5
Cc1ccc(OCC(O)Cn2c(=N)n(Cc3ccccc3)c3ccccc32)cc1 (stereo unspecified) | -0.2 | 2.0 | -0.1 | 2.5 | i | . | .
CCc1ccc(OCC(=O)NC(C)(C)C)cc1 | -1.8 | 3.6 | 0.6 | 10.4* | i | -5.5 | -0.2
CC(NC(=O)CCn1nc(-c2ccc(Cl)cc2)ccc1=O)c1ccccc1 (stereo unspecified) | 13.7 | 4.6 | -3.0 | 10.2* | i | -6.3 | -3.0
O=C(CCC(=O)OCc1ccc([N+](=O)[O-])cc1)Nc1ccc(F)cc1 | 1.8 | 10.1 | 2.8 | 10.2* | i | -2.0 | 1.2
COC(=O)[C@]12CCCCC=C1N(Cc1ccco1)C(=O)[C@H](CC(=O)NCCCN1CCCC1=O)C2 | -7.4 | -2.0 | -6.6 | -2.2 | . | . | .
CCOc1ccc(CCNC(=O)c2[nH]c(C)c(C(C)=O)c2C)cc1OCC | -6.2 | -3.3 | 2.1 | 9.8* | . | 2.2 | 3.0
CC(=O)N1c2ccc(S(=O)(=O)N3CCCC3)cc2CC1C(=O)NC(C)C (stereo unspecified) | 2.3 | -5.5 | -4.8 | -3.2 | i | . | .
CC[C@]12c3[nH]c4cc(-c5ccco5)ccc4c3CCN1C(=O)[C@@H](CC(=O)NCc1cccc(C(F)(F)F)c1)C[C@@H]2C(=O)N1CCN(C(=O)c2ccco2)CC1 | -379.7 | -467.5 | -102.0 | -342.1 | . | . | .
Cc1cc(C)c(S(=O)(=O)Nc2ccc(O)cc2)c(C)c1 | 1.6 | -1.1 | -2.8 | -1.5 | i | . | .
CCOC(=O)C(NC(=O)CC)(Nc1ccc(S(N)(=O)=O)cc1)C(F)(F)F (stereo unspecified) | 2.5 | -7.6 | -3.4 | 1.3 | i | . | .
COc1ccc(C(=O)/C=C(\Nc2ccc(F)cc2)c2ccc(OC)cc2OC)c(OC)c1 | -3.9 | -13.2 | -3.5 | -5.8 | . | . | .
CCCC[C@H](C(=O)N(CC)c1ccccc1)[C@@H](O)c1ccc(Cl)cc1 | 9.6 | 4.0 | 2.7 | 0.9 | . | . | .
CN(C(=O)c1cccc(NC(=O)Cc2ccc(NC(=O)C3CCCN(C(=O)C4CCCCC4)C3)cc2)c1)C1CCC1 (stereo unspecified) | -12.5 | 4.0 | -0.6 | 1.1 | . | . | .
CCOc1cc(CNCCc2ccc(S(N)(=O)=O)cc2)ccc1OCC(=O)NC(C)(C)C | -5.0 | 4.6 | -1.8 | 1.4 | i | . | .
COc1ccccc1C(CNC(=O)C1CCN(C(=O)Nc2ccccc2)CC1)N1CCCC1 (stereo unspecified) | -2.2 | -1.2 | -7.0 | 3.7 | . | . | .
c1coc(-c2nc(N=C3N=c4ccccc4=N3)[nH]c2-c2ccco2)c1 | -12.5 | -12.3 | 3.7 | -7.6 | . | . | .
O=C(Nc1ccc(S(=O)(=O)N2CCOCC2)cc1)c1ccc(S(=O)(=O)N2CCOCC2)cc1 | 6.3 | -0.4 | -1.8 | 0.5 | i | . | .
O=C(Cn1nc(C(F)(F)F)c2c1CCCC2)N1CCOCC1 | -0.2 | 0.7 | -1.6 | 9.6* | i | -8.9 | -4.4
COC(=O)c1sccc1S(=O)(=O)Nc1ccc(S(N)(=O)=O)cc1 | 5.4 | -1.4 | 1.4 | 3.3 | i | . | .
O=C(Nc1cccc(F)c1)c1ccc(S(=O)(=O)N2CCOCC2)cc1 | 2.7 | 8.5 | 2.2 | 10.2* | i | 2.3 | 7.4
COc1ccc(OC)c(NC(=O)c2cccnc2Sc2ccccc2)c1 | 1.2 | 1.6 | -1.9 | 0.4 | i | . | .
O=C(Cn1ccc([N+](=O)[O-])n1)Nc1nccs1 | 6.0 | 7.9 | 5.1 | 9.6* | i | -1.6 | 2.8

Screening results deposited in PubChem BioAssay by several laboratories.
